Measurements published in ChEMBL document CHEMBL3988442, “University of Dundee, Small-Polar-MMV Screening Library” (2021).

biological target: T1, Aspartate--tRNA(Asp/Asn) ligase (Mycobacterium tuberculosis (strain ATCC 25618 / H37Rv)) (UniProt P9WFW3); test: Assay for Asp RNA synthetase-1 from Mycobacterium tuberculosis; assay type: functional; design: scale not given: in the data most compounds retested in dose-response had high values; conditions: 30 µM
T1 sequence (whole entry): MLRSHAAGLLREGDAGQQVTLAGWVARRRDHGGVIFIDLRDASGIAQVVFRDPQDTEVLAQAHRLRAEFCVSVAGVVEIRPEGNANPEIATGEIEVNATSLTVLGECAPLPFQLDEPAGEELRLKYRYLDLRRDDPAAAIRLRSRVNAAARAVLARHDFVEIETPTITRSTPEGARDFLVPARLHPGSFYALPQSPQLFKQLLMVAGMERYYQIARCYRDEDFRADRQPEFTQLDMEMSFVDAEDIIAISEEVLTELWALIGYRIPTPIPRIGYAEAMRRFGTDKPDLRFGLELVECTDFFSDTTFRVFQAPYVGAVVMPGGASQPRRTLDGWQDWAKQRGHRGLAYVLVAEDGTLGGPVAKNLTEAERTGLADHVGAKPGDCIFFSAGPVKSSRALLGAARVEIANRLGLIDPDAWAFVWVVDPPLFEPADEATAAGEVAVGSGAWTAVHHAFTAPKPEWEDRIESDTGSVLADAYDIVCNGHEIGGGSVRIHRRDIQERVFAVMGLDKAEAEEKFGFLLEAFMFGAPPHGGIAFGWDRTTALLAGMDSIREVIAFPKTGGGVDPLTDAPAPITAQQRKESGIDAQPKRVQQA

First: CCC1c2ccsc2CCN1C(=O)NCc1ccccn1 (stereo not given)
Second: COCc1ccccc1NC(=O)[C@@H]1CCCN1C(=O)c1ccco1
The Percent Effect of the first is higher: -0.144% for the first, -0.557% for the second.

First: Cc1nc(N2CCCC2)nc2c1CCN(C(=O)CC1CC1)CC2
Second: O=C(C1CCC1)N1CCCC1c1nnc2n1CCCCC2 (stereo not given)
The Percent Effect of the first is lower: -1.6% for the first, -0.296% for the second.

First: Cc1cc(C)n(CC2CCCN2CC(=O)N(C)Cc2cnn(C)c2)n1 (stereo not given)
Second: Cc1cc(NCc2cc3n(n2)CCCN(C(=O)N(C)C)C3)ncn1
The Percent Effect of the first is lower: -0.211% for the first, 0.54% for the second.

First: COc1ccc(C(=O)N(C)Cc2cccc(C#N)c2)c(OC)c1OC
Second: COc1ccc(C2C3=C(COC3=O)Nc3[nH]nc(C)c32)cc1OC (stereo not given)
The Percent Effect of the first is higher: -1.51% for the first, -2.61% for the second.

First: CNC(=O)N1C[C@H]2C[C@H](C(=O)Nc3ccccc3)[C@@H](C1)O2
Second: O=C(CN1CCCC(c2ccc(C(=O)O)cc2)C1)NC1CC1 (stereo not given)
The Percent Effect of the first is higher: 2.94% for the first, -1.07% for the second.

Compared with `CN(C)C(=O)N1Cc2nnn(C)c2C(COCC2CC2)C1` (stereo not given), `Cc1nnc(N2CC[C@H](OCC3CC3)[C@@H](Cc3ccccc3)C2)s1` is higher in Percent Effect: 3.51% for the first, 9.93% for the second.

Going from `Cc1ccccc1CN1CCN(Cc2nccn2C)CC1` to `COc1ccc2c(c1)C1(CCN(Cc3ccoc3)CC1)N(C)CC2`, the Percent Effect rises from -1.8% to 0.685%.

Compared with `O=C(Nc1nccs1)N(CCO)Cc1ccsc1`, `COCc1nc(C(=O)NS(=O)(=O)c2ccc(C)cc2C)cs1` is higher in Percent Effect: -2.48% for the first, 0.811% for the second.

Going from `Cc1noc([C@@H]2C[C@H]3OCC[C@H]3N(S(=O)(=O)c3cccnc3)C2)n1` to `Cc1ccn(CCC(=O)N2CCOC(c3nc(-c4cccs4)no3)C2)n1` (stereo not given), the Percent Effect rises from -1.34% to -0.897%.

First: CCN1CCC2(CC1)CC(NC(=O)N(C)C)c1cc(C)ccc12 (stereo not given)
Second: CCc1cccc(N2CCC(NC(=O)c3cc[nH]n3)CC2)c1
The Percent Effect of the first is lower: 2.85% for the first, 7.15% for the second.

Going from `COC(=O)c1ccc(S(=O)(=O)NCc2cccnc2N(C)C)cc1` to `CCS(=O)(=O)c1ncc(CN(C)Cc2ccccn2)n1CCOC`, the Percent Effect rises from -3.4% to 0.893%.

First: CNC(=O)C1Cn2ccnc2C2(CCN(Cc3cccnc3)CC2)O1 (stereo not given)
Second: Cc1nccnc1N1CC[C@@H](NC(=O)c2cnccn2)[C@H](O)C1
The Percent Effect of the first is lower: -0.0764% for the first, 3.96% for the second.

First: Cc1cnc(CN(C)C2CCN(CC(=O)Nc3nncs3)C2)o1 (stereo not given)
Second: O=C(CCc1cscn1)N1CCCC(c2ccn[nH]2)C1 (stereo not given)
The Percent Effect of the first is higher: 3.17% for the first, -1.82% for the second.

First: CN(CCNC(=O)NCc1ccncc1)C1CCCC1
Second: COCCO[C@H]1CCN(C(=O)c2ccc[nH]2)[C@H]1Cc1ccncc1
The Percent Effect of the first is lower: -2.09% for the first, -0.0147% for the second.

Compared with `CNc1nc(CNC(=O)Nc2ccccc2-c2noc(C)n2)cs1`, `Cc1nc(C)c(C(=O)NCCNc2ncccc2C#N)s1` is higher in Percent Effect: -2.92% for the first, 0.324% for the second.

Compared with `Cc1ccc(-c2cc(CNC(=O)N3CCC(CO)CC3)on2)cc1`, `Cn1ccc2c(C(=O)N3CCC(C(N)=O)CC3)cccc21` is lower in Percent Effect: 3.99% for the first, 0.465% for the second.

First: COc1c(CNCc2ccnc(N3CCCC3)c2)c(C)nn1C
Second: O=c1cc2c(nn1CN1CCN(c3cccc(Cl)c3)CC1)CCC2
The Percent Effect of the first is higher: 2.34% for the first, -1.19% for the second.

First: Cc1c(Br)cccc1C(=O)NC(C)CN1CCCC1=O (stereo not given)
Second: CC(C)c1ccc(C(O)Cn2c(=O)c(C#N)cn(C3CC3)c2=O)cc1 (stereo not given)
The Percent Effect of the first is lower: -1.01% for the first, 2.61% for the second.

Going from `CCc1nc2ccccc2c(=O)n1CC1(O)CCN(S(C)(=O)=O)CC1` to `Cn1cc(C(=O)NC[C@@H]2OC[C@H]3CN(S(C)(=O)=O)CC[C@H]32)cn1`, the Percent Effect falls from 4.54% to 0.41%.

Going from `CC(C)(C)c1noc(CN2CCN(C(=O)c3cccs3)CC2)n1` to `CS(=O)(=O)c1cccc(C(N)c2ccc(F)c(F)c2)c1` (stereo not given), the Percent Effect falls from 0.425% to -1.19%.
